Bioassay records as filed in PubChem BioAssay.
Most compounds without a hit are left out; they make up all but 5.7% or so of the library.
MPTP block = blocks calcium-induced mitochondrial swelling | isolated mouse mitochondria, Ca2+ swelling absorbance, 30 min | inhibition, % at 10 µM | 360,000 compounds, 1.4% hits | AID 602449;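 active = inhibition of 50% or more, scaled per plate between neutral and stimulator controls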;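 also: 0% = DMSO wells given calcium and 100% = 1 mM EGTA wells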
Myeloid diff MLP = compounds promoting myeloid differentiation; ER-HoxA9 myeloid progenitors, lysozyme-GFP differentiation, flow cytometry; calls only at 10 µM; 360,000 compounds, 1% hits; AID 624256;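 active = normalized GFP-positive differentiation at or above the plate's own cutoff, the solvent-only control mean plus 3 SD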;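 also: cells exposed to compound for four days before flow analysis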
rCAG RNA binder = r(CAG) repeat RNA binding; TO-PRO-1 dye displacement fluorescence; inhibition, % at 3 µM; 370,000 compounds, 1.3% hits;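 active = inhibition above the plate cutoff, the mean of all test compounds on that plate plus 3 SD, cut at about 35% in these data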;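 also: 0% = DMSO alone and 100% = 100 µM mitoxantrone as full dye displacement; higher means more dye released from RNA so lower well fluorescence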
FAS TE block = blocks the thioesterase domain of human fatty acid synthase. P49327. recombinant FAS-TE, OMFH fluorogenic substrate, fluorescence endpoint. inhibition, % at 15 µM. 360,000 compounds, 0.67% hits. AID 602261;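 active = compounds whose normalised, plate-corrected inhibition of enzyme fluorescence in the single-dose primary screen is 50% or more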;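 also: 0% = DMSO with enzyme and 100% = substrate without enzyme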
NR3A LBD binder = NR3A (human) ligand-binding domain modulation; Tm shift relative to glycine control, % at 25 µM; NR3A LBD differential scanning fluorimetry, Tm shift; 0% = protein alone, 100% = glycine-bound protein; 340,000 compounds, 2.5% hits;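 active = melting temperature shift of at least 10% of the positive control shift, at one fixed dose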
* = called active by the depositor; i = inactive; ? = inconclusive; . = not tested or not shown; + = active, no number.

SMILES | MPTP block | Myeloid diff MLP | rCAG RNA binder | FAS TE block | NR3A LBD binder
COC(=O)[C@H](CC(C)C)N(CCCc1cn(CC2CCCCC2)nn1)S(=O)(=O)c1ccc(F)cc1Br | . | . | 1 | . | .
CCn1cc(C(=O)NC(C)C2CC3CCC2C3)cn1 (stereo not given) | 2 | i | 1 | -9 | -1
COc1ccc2oc(C(=O)Nc3ccccn3)c(C)c2c1 | 1 | . | 5 | 4 | 0
O=C(Cn1nc(-c2ccccc2)c2ccccc2c1=O)Nc1ccc(O)cc1 | 2 | i | 3 | -3 | 0
CCOC(=O)c1nnc(-c2cccs2)nc1Oc1ccccc1C(=O)OC | -2 | i | -2 | -6 | 0
C=CCc1cccc(/C=N/n2cnnc2)c1O | -2 | i | -11 | -9 | 0
Cc1ccc(/C=C2\SC(=S)N(CCCC(=O)N3CCOCC3)C2=O)cc1 | -2 | + | -2 | 12 | 0
CCc1nc2nc(C)c(NS(=O)(=O)c3ccc(Cl)s3)c(=O)n2[nH]1 | 0 | i | 1 | -6 | 0
COc1ccc(-c2nn(-c3ccccc3)cc2/C=N/NS(=O)(=O)c2ccccc2)cc1 | 2 | i | 27 | 26 | 21*
Cc1ccc(C2CC(c3cccs3)=NN2C(=O)CSc2nc3ccccc3o2)cc1 (stereo not given) | -2 | i | 4 | 36 | -1
COc1ccccc1NS(=O)(=O)c1cc(NC(=O)Nc2cccc(C)c2)ccc1N1CCCCC1 | 43 | ? | 24 | 33 | 24*
CCN(CC(=O)Nc1ccc(NC(C)=O)cc1)C(=O)/C=C/c1cn(-c2ccccc2)nc1-c1ccc(C)cc1 | 0 | i | 16 | 20 | 10*
CC(=O)N[C@@H](Cc1c[nH]c2ccccc12)C(=O)OCC(=O)Nc1ccc2c(c1)OCO2 | -2 | i | 3 | -1 | 12*
Brc1ccc(CN2CCCc3nc(-c4ccccc4)ccc32)cc1 | . | . | 6 | . | .
COc1cc(NS(=O)(=O)c2ccc(NS(=O)(=O)c3ccc(C)cc3)cc2)nc(OC)n1 | 0 | i | 12 | -2 | 3
CCC(C)(C)c1ccc(Oc2ccc(N)cc2)cc1 | 9 | i | -4 | 23 | -9
CCN(C(=O)CSc1nnc2ccccn12)c1c(N)n(Cc2ccccc2)c(=O)[nH]c1=O | 2 | i | -2 | -8 | -4
NS(=O)(=O)c1ccc(NC2(C(=O)O)CCCC2)cc1 | 0 | + | -2 | -3 | -2
N#C/C(=N\Nc1ccc(S(=O)(=O)N2CCOCC2)cc1)C(N)=S | 5 | + | 10 | -2 | -3
CCc1nc2ccc(C(=O)N3CCN(C(=O)c4ccco4)CC3)cn2c1N(CCC(C)C)CCN(C)C | 0 | i | -3 | -6 | .
O=C(Nc1ccc(Cl)cc1F)c1cc(S(=O)(=O)N2CCCCC2)ccc1F | 2 | i | 0 | -9 | 13*
COc1cc2c(cc1NC(=S)Nc1cccc(C)c1)oc1ccccc12 | 1 | i | 8 | -4 | 26*
COCCCNC(=O)c1ccc(Cn2c(=O)c3ccccc3n(Cc3ccccc3C)c2=O)cc1 | 1 | i | -5 | 7 | -1
Cc1cc(C)n(Cc2cccc(F)c2)c(=O)c1C#N | -2 | i | . | 1 | 0
Cc1ccc(C)c(NS(=O)(=O)c2ccc3c(c2)Cc2cc(S(=O)(=O)Nc4cc(C)ccc4C)ccc2-3)c1 | 0 | i | 10 | 0 | 18*
SMILES | MPTP block | Myeloid diff MLP | rCAG RNA binder | FAS TE block | NR3A LBD binder
O=C(C[C@@H]1C=C[C@@H](NC(=O)c2cccnc2)[C@@H](CO)O1)NCc1ccncn1 | -3 | i | 3 | . | .
O=C(Nc1ccc(C(=O)N2CCCCC2)cc1)[C@H]1O[C@@H](n2ccc(=O)[nH]c2=O)[C@H](O)[C@@H]1O | 0 | i | 2 | -5 | .
O=C(NC1CCCCC1)c1cccc2c1C(=O)c1ccc(N3CCCC3)cc1S2(=O)=O | 0 | i | -5 | -62 | 0
CCCCSc1nnc(CSc2nc3nc(C)cc(C)n3n2)o1 | 0 | i | -5 | -5 | 12*
CCN(CCNC(=O)Nc1ccc(Cl)cc1)c1ccccc1 | 22 | i | -1 | 18 | 22*
O=C(O)C1CCCN1S(=O)(=O)c1ccccc1 (stereo not given) | 0 | + | 2 | -5 | 1
Cc1ccc(CNC(=O)Cn2nnc(C(=O)Nc3cc(C)ccc3C)c2N)cc1 | 0 | i | 2 | -4 | 15*
Cc1c(Cc2ccccc2)c(=O)oc2c(C)c(OCc3nn[nH]n3)ccc12 | -3 | i | 59* | 4 | -18
CC(Oc1ccc(Cl)cc1Cl)C(=O)Nn1cnnc1 (stereo not given) | 0 | i | 3 | -2 | 1
